# Source: PubChem (National Center for Advancing Translational Sciences (NCATS))
# Shown are actives, neighbours in structure and some others; about 0.99% of the full set was active somewhere.
# RECQ1 helicase = inhibitors of human RECQ1 DNA helicase. RECQ1 DNA unwinding, red fluorescence kinetic read. Potency, µM (titrated, usually from 57.3 µM), actives largely listed as inhibitors. 0.54% of 240,000 active; also: nearly all actives have a fitted effect of over 30% in size
#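 RECQ1T1 50 nM; forked duplex (20 bp + 30-nt ss tails) 200 nM, ATP 2 mM final; pH 8.0, 2 mM MgCl2, 2.5 ug/ml poly(dI-dC); 15 min compound preincubation; discontinuous kinetic read over 2 h at RT.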
# WRN helicase inh = inhibitors of human WRN helicase | Potency, µM (series often up to 114 µM), usual class: inhibitors | WRN helicase unwinding, fluorescent forked duplex, kinetic | 0.46% of 360,000 active | Q14191; also: nearly all actives have a fitted effect of over 55% in size
#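 Kinetic fluorescence helicase assay: unwinding of a quenched forked DNA duplex (100 nM final) with 2 mM ATP final raises red fluorescence (525/598 nm). Compounds sat 15 min at room temperature with 20 nM WRN beforehand.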
# FEN1 inh = blocks human flap endonuclease 1; 0.35% of 390,000 active; AID 588795; Recombinant FEN1 flap cleavage, fluorescence, 15 min; Potency, µM (doses to about 114 µM), usual class: inhibitors; P39748; also: nearly all actives have a fitted effect of over 65% in size
#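 In this screen, 50 nM flap DNA substrate was added to 10 nM FEN1 pretreated with compound for 15 min at room temperature; cleavage was followed with reads at 0 and 15 min, and Hill fitting gave concentration–response parameters.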
# BLM helicase inh = blocks DNA unwinding by human BLM helicase; recombinant BLM DNA unwinding, fluorescence dequenching; Potency, µM (series often up to 56.1 µM), actives largely listed as inhibitors; 0.2% of 350,000 active; also: nearly all actives have a fitted effect of over 35% in size
# L3MBTL1 block = inhibitors of human L3MBTL1 | Q9Y468 | AlphaScreen L3MBTL1–H3K9me1 peptide binding | Potency, µM (top dose mostly 57.1 µM), most hits filed as inhibitors | 0.66% of 230,000 active; also: nearly all actives have a fitted effect of over 60% in size
#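 Displacement of a biotinylated histone H3(1-15) peptide monomethylated at Lys9 (75 nM) from L3MBTL1 (50 nM) was measured by AlphaScreen after a 30 min room-temperature compound incubation; cefsulodin titration served as intraplate control.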
# Numbers stand for hits; – = inactive; ? = inconclusive; · = no result shown; ! = repeats disagree; [ ] = another dose, or the depositor's remark. Calls follow the shape of the dose curve; as a rule, active = well fitted curve in the direction sought with a large enough effect; inconclusive = small, poorly fitted or top-dose-only effect, or another doubt; inactive = no such curve, though single readings can be large; an effect the other way counts as inactive or inconclusive.
SMILES,RECQ1 helicase,WRN helicase inh,FEN1 inh,BLM helicase inh,L3MBTL1 block
O=c1c([N+](=O)[O-])c(O)c2ccccc2n1Cc1ccccc1,·,–,11µM,–,·
NNC(=S)Nc1cccc(-c2n[nH]c(=S)o2)c1,–,–[11.6 µM],50.1µM,–,·
O=c1c(-n2cncn2)c[nH]n1-c1cccc(Cl)n1,–,–,–,–,·
CCN(CCO)c1ncnc2c1sc1nc(C(C)C)c3c(c12)CC(C)(C)OC3,–,–,–,–,–
Nc1cc2nsnc2cc1Br,?,?,?,3.98µM,15.8µM
CN(C)c1cc2c(c(N(C)C)c1)C(=O)c1ccccc1C2=O,–,–,–,–,17.8µM
Cc1ccc(NC(=O)c2cncc(Br)c2)cc1S(=O)(=O)N(C)C,–,–,–,–,–
C=CCc1cc(/C=C/c2nc(O)c([N+](=O)[O-])c(=O)[nH]2)cc(OC)c1O,?,45µM,45µM,–,?
O=C(Cn1nc(Cc2cccnc2)c2ccccc2c1=O)Nc1cccc(C(F)(F)F)c1,·,·,89.1µM,–,·
Cc1cc(O)c2c(c1)C(=O)c1cccc(O)c1C2=O,7.08µM!,·,·,–,–
C[n+]1ccc(/C=C/c2cc[n+](C)c3ccccc23)c2ccccc21,·,·,10µM,·,·
CCCCn1c(N)c(-c2nc3ccccc3s2)c2c([N+](=O)[O-])nn(C)c(=O)c21,–,–,–,–,·
Cc1ccc(NC(=O)/C(=C\c2ccco2)NC(=O)c2ccco2)cc1,·,–,–,–,·
O=C(CSc1ncc(S(=O)(=O)c2ccc(Cl)cc2)c(=O)[nH]1)Nc1cccc(C(F)(F)F)c1,·,·,–,–,·
CC(C)CC(=O)NNC(=O)C(C)C,–,–,–,–,–
O=C(O)/C=C/C(=O)Nc1ccc(Oc2ccc(NC(=O)/C=C/C(=O)O)cc2)cc1,–,·,·,–,25µM
C#CCOCCOCCOCCNc1nc(N2CCN(C(=O)CCCCCCCCCCNC(=O)Cn3cc(CCCCCN)nn3)CC2)nc(N2CCN(C(=O)CCCCCCCCCCNC(=O)Cn3cc(CCCCCN)nn3)CC2)n1,·,79.4µM,89.1µM,·,–
O=c1oc2ccccc2nc1/C=C(\O)c1ccccc1,–,–[11.6 µM],?,–,·
Cc1cc2ccc(Cl)nc2nc1C,·,·,–,·,·
Cc1ccc(S(=O)(=O)ON2C(=O)c3ccccc3C2=O)c(C)c1,–,44.7µM,?,–,–
Cc1ccc(-c2nc(=Nc3ccccc3)sn2-c2ccccc2)cc1,·,·,–,·,·
O=C(NNC(=O)c1cc(-c2ccco2)nc2ccccc12)c1ccccc1,–,–[11.6 µM],–,–,–
CN(C)c1ccc(C(=S)Nc2ccccc2)cc1,–,–,–,–,–
CCC(C)Sc1nnc(Cc2cc(=O)[nH]c(=O)[nH]2)n1-c1ccc(F)cc1 (centres undefined),–,–,–,–,·
CN(C)S(=O)(=O)c1cccc(-c2nn(-c3ccccc3)cc2/C=C2\SC(=S)NC2=O)c1,–,50.1µM,?,–,–
SMILES,RECQ1 helicase,WRN helicase inh,FEN1 inh,BLM helicase inh,L3MBTL1 block
Oc1ccc(/C=N/Nc2ccnc3cc(Cl)ccc23)c(O)c1O,·,?,44.7µM,–,·
NC(=O)c1ccc(C(=O)N/N=C(/Cc2ccccc2)c2ccccc2)cc1,·,–,–,–,·
O=C(CNC(=O)c1cccs1)c1ccc(Cl)cc1,·,–,–,–,·
CCOc1cc(CNn2cnnc2)cc(Br)c1OCC(=O)NC(C)(C)C,·,–,–,–,–
O=C(COC(=O)c1cc(-c2cccc3ccccc23)nc2ccccc12)NC1CCS(=O)(=O)C1 (centres undefined),–,79µM,?,–,–
NC(=O)c1c(NC(=O)C2CCCO2)sc2c1CCC2 (centres undefined),–,–,–,–,–
COc1ccc2o/c(=N/NC(=O)c3cccs3)c(C(N)=O)cc2c1,–,–,?,–,·
COc1cccc(NC(=O)CN(C)C(=O)/C=C/c2cn(Cc3ccccc3)nc2-c2cccnc2)c1,·,–,–,·,–
COc1ccc(Cc2nnc(NS(C)(=O)=O)s2)cc1,–,–,–,–,·
Nc1c(Cl)ncnc1N/N=C/c1ccccn1,–,–,–,–,7.94µM
CC(/C=N/n1c(-c2ccc(Cl)cc2)n[nH]c1=S)=C\c1ccco1,–,–[11.6 µM],–,–,–
COC(=O)c1ccccc1NC(=O)COC(=O)c1ccccc1N=Nc1ccc(N(C)C)cc1,–,–,–,–,10µM
N=c1nc(-c2ccccc2)n(-c2ccccc2)s1,·,·,89µM,·,·
O=C(c1cccs1)c1no[n+]([O-])c1C(=O)c1cccs1,–,28.2µM,–,–,–
CC1=CC(=O)c2ccccc2C1=O,–,–,–,17.8µM!,–
O=C(Nc1cccc(N2C(=O)C=CC2=O)c1)c1cccs1,·,·,·,·,28µM
O=C1c2c(O)cc(O)cc2O[C@H](c2ccc(O)c(O)c2)C1O (some centres undefined),14µM,·,·,–,·
C[n+]1cc2c3c(ccc2c2ccc4cc5c(cc4c21)OCO5)OCO3,–,·,11.2µM,–,·
Clc1ccc2scc(CN3CCCC3)c2c1,·,–,–,·,·
CSc1cccc(NS(=O)(=O)c2ccc3c(c2)CCN3C(C)=O)c1,·,–,–,–,·
COc1cccc(/C=N/N2C(=O)CSC2=S)c1O,–,?,–,–,25µM
CCOc1cc2c(C#N)c(N3CCNCC3)nc(N)c2c(N)n1,–,–,?,–,·
COc1cc(C(=O)Oc2ccccc2/C=N/NC(=O)c2ccc(Cl)cc2)cc(OC)c1OC,22µM,–,–,–,–
C=CCN1C(=O)/C(=C/c2ccc(OC(C)=O)c(OCC)c2[N+](=O)[O-])SC1=S,–,–,–,–,39.8µM
CN1CCN(C(c2ccccn2)c2cc(Cl)c3cccnc3c2O)CC1 (centres undefined),–,–,–,–,14.1µM
Cc1ccc(CNc2ccc(O)cc2)cc1,–,?,?,25.1µM,25.1µM
COC(=O)c1ccc([C@H]2Nc3ccc(S(=O)(=O)Nc4ccc(C)cc4)cc3[C@H]3C=CC[C@H]32)cc1,·,·,–,–,·
